Data: PMC4552634, “A New Set of Chemical Starting Points with Plasmodium falciparum Transmission-Blocking Potential for Antimalarial Drug Discovery” (PLoS ONE, 2015)
In all, about 13,000 compounds went through this assay and about 3,200 (25%) showed an effect of 50% or more. The list shows a part of the results.

What follows are compounds tested on P. falciparum stage V gametocytes. Conditions: 48 h, 5 µM; inhibitor.
Design: BacTiter-Glo ATP luminescence viability of purified stage V gametocytes in 384-well plates, per cent inhibition versus DMSO

Row | Compound | % Inhibition
1 | CC(C)CNCc1ccc(-c2cccc(CNc3ccc4ncccc4c3)c2)cc1 [TCMDC-140719] | 58.47%
2 | Cc1cc(NCCC(=O)Nc2ccccc2)nc(NCCc2ccccc2)n1 [TCMDC-134772] | 51%
3 | COc1ccc(CN(C2CC2)C(C)C(=O)c2[nH]c(C)c(C(C)=O)c2C)cc1 (stereo not shown) [TCMDC-125037] | 53.61%
4 | CC(C)Nc1nc(NCCc2cnc[nH]2)nc(NCc2ccc(Cl)c(Cl)c2)n1 [TCMDC-139747] | 6.944%
5 | CNCCNCc1ccc(-c2ccc(-c3nc4c(C)cccc4[nH]3)s2)cc1 [TCMDC-132828] | 96.61%
6 | Nc1ncc(-c2ccc3[nH]ccc3c2)c2ccc(-c3ccncc3)cc12 [TCMDC-133396] | 22.16%
7 | O=[N+]([O-])c1nc(Br)n(Cc2ccc(Cl)cc2)n1 [TCMDC-125048] | 51.98%
8 | O=C(NCCCCN1CCC(c2cccc3ccccc23)CC1)c1ccc(NC(=O)c2ccc(Cl)cc2)cc1 [TCMDC-138340] | -11.24%
9 | CS(=O)(=O)Cc1ccc(Nc2nccc(N3CCCc4cc(NC(=O)Nc5cccc(C(F)(F)F)c5)ccc43)n2)cc1 [TCMDC-134309] | 69.84%
10 | Cc1cccc(C=NNc2cc(C)nc3ccc(F)cc23)n1 [TCMDC-142019] | -41.63%
11 | Nc1nc(N)c2cc(Cc3ccc([N+](=O)[O-])cc3)cnc2n1 [TCMDC-137920] | -6.074%
12 | CCOc1cc(C(=O)NCCN(CC)c2cccc(C)c2)ccc1-c1nc2ccc(Cl)cc2[nH]1 [TCMDC-140916] | -6.076%
13 | Cc1ccc(C2CC(c3cccs3)=NN2C(=O)c2ccc(Br)o2)cc1 (stereo not shown) [TCMDC-125610] | 12.81%
14 | O=C(Nc1ccc(-c2cccc(-c3nc4ccc(F)cc4[nH]3)c2)cc1)c1cnn2cccnc12 [TCMDC-136864] | -12.66%
15 | Brc1ccsc1-c1nc(NCCC(c2ccccc2)c2ccccc2)no1 [TCMDC-134185] | 1.138%
16 | Cc1ccc(NC(=O)N2CCCN(CCCCCNC(=O)/C=C/c3ccc(Cl)c(Cl)c3)CC2)cc1C [TCMDC-135747] | -47.01%
17 | CN(CCN)Cc1ccc(-c2ccc(-c3nc4cc(C(F)(F)F)ccc4[nH]3)s2)cc1.O=C(O)C(F)(F)F [TCMDC-132821] | 65.23%
18 | CC(C)CNCc1cccc(-c2cccc(CN(CCCN3CCN(C)CC3)C(=O)CCC3CCCC3)c2)c1 [TCMDC-140554] | 109.3%
19 | N#Cc1ccc2nc(-c3cc(-c4cccc(F)c4)cnc3N)[nH]c2c1 [TCMDC-133133] | -54.5%
20 | O=C(NC1CCN(c2ccnc3cc(Cl)ccc23)C1)c1ccc(C(F)(F)F)cc1 (stereo not shown) [TCMDC-133661] | 38.8%
21 | O=C(O)C(F)(F)F.c1cc(-c2ccc(CNCCCn3ccnc3)cc2)cc(-c2nc3ccccc3[nH]2)c1 [TCMDC-132541] | 99.24%
22 | O=C(CCC1CCCC1)N(Cc1ccc(-c2ccc(CNCCc3ccccc3)cc2)cc1)C1CCCNC1 (stereo not drawn) [TCMDC-141444] | 116.1%
23 | CC(=O)N[C@H](C(=O)Nc1ccc(-c2cccc(-c3nc4c(C)cccc4[nH]3)c2)cc1)C(C)C [TCMDC-136853] | -50.38%

Row | Compound | % Inhibition
24 | N#Cc1ccc(NC(=O)c2ccc(C(=O)NCCCCN3CCC(c4ccc5c(c4OCCOC4CCCCO4)CCCC5)CC3)cc2)cc1 (stereo not drawn) [TCMDC-138789] | 80.58%
25 | COc1cccc2cc(C(=O)N[C@@H](CC(C)C)C(=O)N[C@H](/C=N/NC(=O)Cc3cccnc3)CCc3ccccc3)oc12 [TCMDC-135634] | -9.897%
26 | CC(Cc1ccc(NC(=O)CCCc2ccccc2)cc1)NCCc1cccc(Cl)c1 (stereo not shown) [TCMDC-139883] | 22.17%
27 | COc1ccc(CNc2nc(NCCc3ccccc3)c3cc(OC)c(OC)cc3n2)cc1OC [TCMDC-132019] | 85.76%
28 | Cc1c2ccncc2c(C)c2c1[nH]c1cc(Cc3ccccc3)c(O)cc12 [TCMDC-132053] | 89.31%
29 | CN(C)CCNc1cc(-c2cccnc2)nc(-c2ccncc2)n1 [TCMDC-125595] | -4.49%
30 | Cc1cc(-c2ccc(NC(=O)c3coc4ccc(N5CC(C)N(C)C(C)C5)cc34)cc2C)cc(C)n1 (stereo not drawn) [TCMDC-141310] | -15.05%
31 | c1cc(CN2CCC(CCN3CCCCC3)CC2)cc(-c2csc(-c3nc4ccccc4[nH]3)c2)c1 [TCMDC-133919] | 95.43%
32 | Cc1ccc(-c2nnc(Nc3ccc(CC(N)=O)cc3)c3ccccc23)cc1S(=O)(=O)NCC1CCCO1 (stereo not drawn) [TCMDC-125615] | -4.951%
33 | COC(=O)C(C)NCC(=O)c1ccccc1 (stereo not drawn) [TCMDC-131767] | 45.43%
34 | Cc1cccc2nc(-c3ccc(-c4cccc(CNC(C)C)c4)s3)[nH]c12.O=C(O)C(F)(F)F [TCMDC-132743] | 8.329%
35 | O=C(NC1CCC(CN2CCC(c3c[nH]c4ccccc34)CC2)CC1)NC12CC3CC(CC(C3)C1)C2 (stereo not shown) [TCMDC-140204] | 96.25%
36 | COc1ccc(CCNc2nc(NCCc3cnc[nH]3)nc(NCc3cccc4ccccc34)n2)cc1OC [TCMDC-139244] | 77.02%
37 | COc1cc(Cc2cnc(N)nc2N)cc(OCCCCCC(N)=O)c1OC [TCMDC-137361] | 38.24%
38 | c1cc(-c2ccc(CNC3CC3)cc2)cc(-c2nc3ccccc3[nH]2)c1 [TCMDC-132538] | -44.27%
39 | c1ccc(OCCCCN2CCCCC2)cc1 [TCMDC-124256] | 16.85%
40 | COc1ccc2cc(-c3nc(-c4c(Cl)cccc4Cl)[nH]c3-c3ccnc(NCCC4CCCN4C)c3)ccc2c1 (stereo not shown) [TCMDC-141248] | 70.07%
41 | Cn1cncc1C(=O)Nc1ccc(-c2ccc(-c3nc4ccc(C(F)(F)F)cc4[nH]3)cc2)cc1 [TCMDC-137065] | -63.66%
42 | CS(=O)(=O)c1ccc(-c2cncc(Cl)n2)cc1 [TCMDC-135191] | 20.05%
43 | Cc1cc(C)c2nc(N3CCC(C(=O)NCCCN4CCC(N5CCCCC5)CC4)CC3)sc2c1 [TCMDC-124448] | 62.4%
44 | CNCCNCc1ccc(-c2cccc(-c3nc4ccc(F)cc4[nH]3)c2)cc1 [TCMDC-132836] | 79.45%
45 | Cc1cccc2nc(-c3cccc(-c4ccc(C(=O)NCCc5ccc(O)c(=O)[nH]5)cc4)c3)[nH]c12 [TCMDC-132490] | -25.23%
46 | COc1cccc(C(=O)Nc2ccc(Nc3nc(C)cc(N4CCCCC4)n3)cc2)c1OC [TCMDC-124963] | -19.94%

Row | Compound | % Inhibition
47 | COc1ccc(CN2CCN(CCOC(c3ccccc3)c3ccc(Cl)cc3)CC2)c(O)c1 (stereo not shown) [TCMDC-135692] | 28.74%
48 | Cc1nnc2c(N(C(=O)NCCc3ccccc3)C(=O)NCCc3ccccc3)cc3cc(Cl)ccc3n12 [TCMDC-135524] | 21.17%
49 | CS(=O)(=O)c1ccc(CNCc2ccc(-c3cccc(-c4nc5ccccc5[nH]4)c3)cc2)cc1.O=C(O)C(F)(F)F [TCMDC-132557] | -11.29%
50 | CN(C)CCNc1ncnc2c1[nH]c1ccc(Cl)cc12 [TCMDC-124582] | 1.888%
51 | CCNc1cc(C(=O)N[C@@H](Cc2ccccc2)[C@H](O)CNC2CCC(C)(C)C2)cc(N2CCCCS2(=O)=O)c1 (stereo partly drawn) [TCMDC-135302] | 9.387%
52 | Cc1ccc2c(NN=Cc3ccc(N(C)C)cc3)cc(C)nc2c1 [TCMDC-142076] | -47.79%
53 | Cc1ccccc1N1CCN(c2ncc(C(=O)NC3CC3)cc2Cl)CC1 [TCMDC-134602] | 6.226%
54 | Cc1cc(N/N=C/c2ccccc2[N+](=O)[O-])c2ccccc2n1 [TCMDC-123978] | -75.07%
55 | CCn1c(-c2nonc2N)nc2c(-c3cccc(NC(=O)Nc4ccc(C(F)(F)F)cc4)c3)ncc(OCCCN)c21 [TCMDC-136179] | 115.3%
56 | COc1cc(NC(=O)CCCCCCCCN2CCN(C)CC2)c2ncccc2c1 [TCMDC-138212] | 0.271%
57 | CC(C)(C)c1ccc(CN2CCC(NC(=O)c3ccc(-c4cccc(C(F)(F)F)c4)s3)CC2)cc1 [TCMDC-134348] | -9.273%
58 | CCNCc1ccc(-c2cc3ncnc(Nc4ccc(OCc5cccc(F)c5)c(Cl)c4)c3s2)[nH]1 [TCMDC-135542] | -36.05%
59 | COc1ccc2nccc([C@@H](O)CN3CCC(NCc4cc5oc(=O)[nH]c5cc4F)CC3)c2c1 [TCMDC-141140] | 3.08%
60 | Cc1[nH]c2ccccc2c(=O)c1-c1ccc(Cl)cc1 [TCMDC-137172] | 25.44%
61 | COc1ccc2nccc(NN=Cc3cccc(C)n3)c2c1 [TCMDC-142034] | -10.1%
62 | O=C(NCc1ccccc1)C1Cc2c([nH]c3ccc(Br)cc23)C2(CCN(Cc3ccccc3)CC2)N1 (stereo not shown) [TCMDC-141183] | 77.73%
63 | CCc1ccccc1N1CCN(CCCC(=O)c2ccc(NC(=O)c3cc(Cl)cc(Cl)c3)cc2)CC1 [TCMDC-138229] | -19.19%
64 | COc1cc2nc(-c3ccc(Br)cc3)cc(N)c2cc1OC [TCMDC-138933] | 106.9%
65 | O=C(c1cc(OC(F)(F)F)ccc1O)N1CCN(c2ccccc2)CC1 [TCMDC-141127] | 10.35%
66 | O=C(/C=C/c1ccc(Cl)c(Cl)c1)NCCCCCN1CCC(NC(=O)Nc2ccc(F)cc2F)CC1 [TCMDC-135712] | 11.66%
67 | CC(C(=O)N1CCCC1)N1CCN(C(c2ccccc2)c2ccccc2)CC1 (stereo not shown) [TCMDC-123562] | 15.58%
